28 compounds from PubChem BioAssay (NCATS) can be followed below.

A short description of experiment [1]: qHTS Assay for Identifying Gametocytocidal Compounds (AID 743244; active = well fitted curve in the direction sought with a large enough effect; an effect the other way counts as inactive or inconclusive; also: potency is read from the fitted curve at half-maximal effect;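 as to max response: % is scaled to controls: 0 for no effect and ±100 for the full control effect; actives lower the fluorescent signal which means gametocytes are killed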). Conditions: P. falciparum 3D7 stage III-V gametocytes, alamarBlue, 72 h; max response: stronger effect = lower value. A digest of the protocol: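 P. falciparum 3D7 stage III–V gametocytes (20,000 cells/well) were exposed to compounds for 72 h at 37 °C, 5% CO2. AlamarBlue was then added for 24 h; decreased resorufin fluorescence (Ex 525/Em 598 nm) indicated loss of viability.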
In general terms: In qHTS, concentration-response curves come from the screen itself.

The conditions of experiment [2]: Ebola virus entry assay, green fluorescence channel.
The conditions of experiment [3]: Ebola virus entry assay, green channel fluorescence.
For experiment [4] the following is noted: Ebola virus entry assay, reporter ratio channel; AC50: Channel type: primary unless noted; outcome: Channel type: primary unless noted.
For experiment [5] the following is noted: Ebola virus entry assay, blue channel fluorescence.
The conditions of experiment [6]: Ebola virus entry assay, green fluorescence channel. This is another data set of the same source.
For experiment [7] the following is noted: Ebola virus entry assay, ratio channel readout.
Experiment [8] is described as follows: qHTS profiling of the MIPE4 collection as inhibitors of Plasmodium falciparum (3D7) proliferation (AID 743344).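 Also: scaled between DMSO vehicle wells and 0.29 µM artemisinin as full inhibition.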 As to conditions: P. falciparum 3D7 in erythrocytes, SYBR Green DNA fluorescence, 72 h; at 28.5 µM (top of the series) unless noted. A digest of the protocol:
(§1)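 Erythrocytes infected with P. falciparum (0.3% parasitemia, 2.5% hematocrit) incubated with compounds 72 h at 37 C, 5% CO2. Lysis with saponin/Triton buffer containing SYBR Green I, overnight at room temperature in the dark; DNA fluorescence (485/535 nm) normalised to 0.29 uM artemisinin and DMSO.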

The nature of experiment [9]: qHTS profiling of the MIPE4 collection as inhibitors of Plasmodium falciparum (DD2) proliferation (AID 743345). As to conditions: P. falciparum Dd2 in erythrocytes, SYBR Green DNA, 72 h; at 28.5 µM (top of the series) unless noted. The procedure, abridged: as §1
A short description of experiment [10]: qHTS profiling of the MIPE4 collection as inhibitors of Plasmodium falciparum (DD2) proliferation (Rep 2) (AID 743346). As to conditions: P. falciparum Dd2 in erythrocytes, SYBR Green DNA, 72 h; at 28.5 µM (top of the series) unless noted. The procedure, abridged: as §1
Experiment [11] can be described thus: qHTS profiling of the MIPE4 collection as inhibitors of Plasmodium falciparum (HB3) proliferation (AID 743347).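 Also: plate controls were DMSO vehicle wells for no effect and artemisinin wells for full effect.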 Conditions: P. falciparum HB3 in erythrocytes, SYBR Green DNA, 72 h; at 28.5 µM (top of the series) unless noted. A digest of the protocol: as §1
Experiment [12] in a line: qHTS assay for cell viability of HEK293 cells (AID 743288; active = well fitted curve in the direction sought with a large enough effect; an effect the other way counts as inactive or inconclusive; also: % is scaled to controls: 0 for no effect and ±100 for the full control effect; nearly all actives have a fitted effect of over 50% in size). Conditions: ATP luminescence (CellTiter-Glo), 18 h, stronger effect = lower value. The procedure, abridged: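 Total intracellular ATP, measured with a luciferase-coupled reagent, indicates the number of viable HEK293 cells. Exposure to test chemicals lasts 18 h at 37 C in 1,536-well format at 2,000 cells/well.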
Experiment [13] is described as follows: qHTS assay for cell viability of the p53RE-bla HCT-116 cell line (AID 743292; active = well fitted curve in the direction sought with a large enough effect; an effect the other way counts as inactive or inconclusive; also: % is scaled to controls: 0 for no effect and ±100 for the full control effect; nearly all actives have a fitted effect of over 55% in size). A digest of the protocol:
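After plating at 4,000 cells per well and a 5 h rest at 37 C, HCT-116 cells carrying p53RE-bla received test chemicals in DMSO. Sixteen hours later at 37 C, CellTiter-Glo was added and luminescence recorded following 30 min at room temperature.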

Experiment [14] deals with T1, Hexokinase-4 (Homo sapiens) + Glucokinase regulatory protein (Homo sapiens) (UniProt P35557+Q14397). The experiment in a line: qHTS assay for inhibitors of recombinant human GCK-GKRP interaction: ADP-Glo assay (AID 743206; active = well fitted curve in the direction sought with a large enough effect; an effect the other way counts as inactive or inconclusive;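 also: plate controls were DMSO plus enzyme for no effect and no enzyme for full effect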). A digest of the protocol:
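GST-GCK and FLAG-GKRP (15 nM each in the dispensed mix, with 2 uM S6P) react with 0.4 mM ATP and 5 mM glucose (final) in Hepes pH 7.6 for 60 min at room temperature. ADP is measured by ADP-Glo luminescence.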

The target of experiment [15] is T1, Hexokinase-4 (Homo sapiens) + Glucokinase regulatory protein (Homo sapiens). The experiment in a line: qHTS assay for inhibitors of recombinant human GCK-GKRP interaction: HTRF assay (AID 743207; active = well fitted curve in the direction sought with a large enough effect; an effect the other way counts as inactive or inconclusive;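 also: 0% = DMSO with GCK present and -100% = DMSO wells lacking GCK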). The procedure, abridged: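 After 60 min equilibration at room temperature with anti-FLAG XL665 and anti-GST antibodies, FRET ratio (665/615 nm, excitation 320 nm) was read. Proteins: GST-GCK and FLAG-GKRP, each 5 nM, plus 2 uM S6P, pH 7.1 buffer; GCK-free wells define minimum signal.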

The conditions of experiment [16]: Ebola virus entry assay, blue channel fluorescence. This is another data set of the same source.
For experiment [17] the following is noted: Ebola virus entry assay, ratio channel.
The conditions of experiment [18]: Ebola virus entry assay, blue channel fluorescence. The source holds these as a separate data set.

Several values for one entry are separate records, joined by “and”; a condition that tells them apart may be missing. Equal values may be shown once. Records with an inconclusive call do not appear. For part of these data: Potency and affinity values are given separately. Activity calls are given as the source filed them.
For efficacy in this document: 0% is about no effect.

T1 sequence (P35557 whole entry, looked up): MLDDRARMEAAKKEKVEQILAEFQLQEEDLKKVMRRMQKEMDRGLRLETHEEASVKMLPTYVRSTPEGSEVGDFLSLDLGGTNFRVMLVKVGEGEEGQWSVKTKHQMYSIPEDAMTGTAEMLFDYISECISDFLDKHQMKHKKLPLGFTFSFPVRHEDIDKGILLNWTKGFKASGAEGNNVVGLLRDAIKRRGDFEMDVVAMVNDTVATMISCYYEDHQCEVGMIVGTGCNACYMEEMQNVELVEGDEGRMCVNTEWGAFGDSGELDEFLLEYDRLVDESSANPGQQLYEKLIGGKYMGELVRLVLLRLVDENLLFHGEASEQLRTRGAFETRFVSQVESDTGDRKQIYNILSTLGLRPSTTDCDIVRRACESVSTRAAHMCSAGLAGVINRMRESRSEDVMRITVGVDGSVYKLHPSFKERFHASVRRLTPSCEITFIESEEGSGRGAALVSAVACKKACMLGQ
T1 sequence (Q14397 whole entry, looked up): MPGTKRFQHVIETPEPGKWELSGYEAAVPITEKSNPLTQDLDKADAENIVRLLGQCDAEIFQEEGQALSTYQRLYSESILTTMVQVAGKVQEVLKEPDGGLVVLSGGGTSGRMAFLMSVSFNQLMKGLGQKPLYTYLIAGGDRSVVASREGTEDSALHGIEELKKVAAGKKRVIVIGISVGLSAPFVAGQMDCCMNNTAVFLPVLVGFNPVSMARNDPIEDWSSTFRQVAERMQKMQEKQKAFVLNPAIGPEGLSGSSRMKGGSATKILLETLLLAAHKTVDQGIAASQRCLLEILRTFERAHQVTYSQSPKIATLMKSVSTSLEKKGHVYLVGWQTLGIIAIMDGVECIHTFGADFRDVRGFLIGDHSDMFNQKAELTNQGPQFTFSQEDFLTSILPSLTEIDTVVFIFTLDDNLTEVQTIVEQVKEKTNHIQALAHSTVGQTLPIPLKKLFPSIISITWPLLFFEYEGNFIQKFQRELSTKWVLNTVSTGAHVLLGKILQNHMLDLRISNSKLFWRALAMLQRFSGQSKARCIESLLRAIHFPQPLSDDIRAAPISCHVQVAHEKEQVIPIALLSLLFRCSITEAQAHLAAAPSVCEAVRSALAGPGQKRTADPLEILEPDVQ

Regarding `COC1CC(=C(c2cccs2)c2cccs2)C[N+](C)(C)C1` (configuration not stated), the Potency in experiment [1] was 8.91 µM (active). For the same compound, the efficacy in experiment [2] was 18.8% (inactive). The outcome in experiment [3] and in experiment [4] was inactive.
Take `Cn1c([N+](=O)[O-])cnc1COC(N)=O`: the efficacy in [2] is 19.4% (inactive). Moreover, the compound was classed as inactive in [3] and in experiment [4].
Take `CC[C@]12CCCN3CCc4c(n(c5ccccc45)[C@@](O)(C(=O)OC)C1)[C@@H]32`: the efficacy in experiment [2] is -18% (inactive). Also, the compound was classed as inactive in experiment [3] and in [4].
As for `CCOC(=O)CCC(=O)O[C@H]1[C@H](O[C@@H]2[C@@H](C)[C@H](O[C@H]3C[C@@](C)(OC)[C@@H](O)[C@H](C)O3)[C@@H](C)C(=O)O[C@H](CC)[C@@](C)(O)[C@H](O)[C@@H](C)C(=O)[C@H](C)C[C@@]2(C)O)O[C@H](C)C[C@@H]1N(C)C`, the compound was classed as inactive in experiment [5], in experiment [6] and in [7].
In the case of `C[C@]12CC[C@@H]3c4ccc(OC(=O)N(CCCl)CCCl)cc4CC[C@H]3[C@@H]1CC[C@@H]2O`, the max response in experiment [1] is -1.39% (inactive). Moreover, the efficacy in experiment [2] is -12.5% (inactive). The outcome in [3] and in [4] was inactive.
As for `CN1C(=O)COc2c(C(=O)NC3CN4CCC3CC4)cc(Cl)cc21` (configuration not stated), the max response in [1] was 4.3% (inactive). In experiment [8], the parasite growth, % of DMSO control came to 98.1%. In addition, the parasite growth remaining, % of DMSO control (lower = more inhibition) in experiment [9] came out at 78.2%. In [10], the parasite growth, % of control (lower = inhibition) turned out to be 95.9%. Besides, the growth, % of control in experiment [11] stood at 86.6%. Further, the efficacy in experiment [2] is -18% (inactive). Moreover, the compound was called inactive in [3] and in [4].
Take `[N-]=[N+]=CC(=O)OC[C@H](N)C(=O)O`: the results for the max response in experiment [1] and in [12] were -0.674% (inactive) and 0.519% (inactive), respectively. In addition, the Potency result in [13] was “inactive”. The efficacy in [2] was 10.3% (inactive). Besides, the compound was classed as inactive in [3] and in experiment [4].
In the case of `Cc1ccc(C(=O)C(C)CN2CCCCC2)cc1` (configuration not stated), in [2], the efficacy was -18.5% (inactive). Also, the outcome in [3] and in experiment [4] was inactive.
`O=C(OC1C[C@@H]2CC3C[C@H](C1)N2CC3=O)c1c[nH]c2ccccc12` (some centres not stated): the compound was classed as inactive in experiment [5], in [6] and in experiment [7].
As for `Nc1cc(C(Cl)=C(Cl)Cl)c(S(N)(=O)=O)cc1S(N)(=O)=O`, in experiment [2], the efficacy was -15.2% (inactive). Moreover, the compound was classed as inactive in experiment [3] and in [4].
`CC1CN(c2cc3c(cc2F)c(=O)c(C(=O)O)cn3-c2ccc(F)cc2F)CCN1` (configuration not stated): the efficacy in [2] is 9.66% (inactive). The result in [3] and in experiment [4] was inactive.
Consider `C[C@H](N)C(=O)c1ccccc1`, for which the max response in [1] is 39.4% (inactive) and -13% (inactive). For the same compound, in [2], the efficacy is 31.4% (inactive). In addition, the result in experiment [3] and in experiment [4] was inactive.
Take `CO[C@@H]1[C@@H](O[C@@H]2O[C@H](C)[C@@H](O[C@H]3C[C@@](C)(O)[C@@H](O)[C@H](C)O3)[C@H](N(C)C)[C@H]2O)[C@@H](CC=O)C[C@@H](C)[C@@H](O[C@@H]2CC[C@H](N(C)C)[C@@H](C)O2)/C=C/C=C/C[C@@H](C)OC(=O)C[C@H]1O`: the compound was classed as inactive in experiment [5], in experiment [6] and in experiment [7].
For `COC(=O)C(Cl)C(=O)OC`, the max response in [1] is -5.17% (inactive). For the same compound, the efficacy in experiment [2] is 18.5% (inactive). The call in [3] and in experiment [4] was inactive.
As to `CC(=O)OCC1=C(C(=O)O)N2C(=O)[C@@H](N)[C@H]2SC1`, the max response in experiment [1] is -3.04% (inactive). Also, the efficacy in [2] is 11.9% (inactive). Moreover, the call in [3] and in experiment [4] was inactive.
Take `C=C(C)[C@H]1CN[C@H](C(=O)O)[C@H]1CC(=O)O`: the result in experiment [14], in experiment [15], in [3] and in [4] was inactive. In [1], the max response was 5.55% (inactive) and 38.6% (inactive). In addition, in experiment [2], the efficacy is -11.7% (inactive).
A word on the AC50: it is the concentration at which the activity in the assay is half-maximal. On to `O=C(O[C@H]1CN2CCC1CC2)N1CCc2ccccc2[C@@H]1c1ccccc1`, for which the AC50 is 10 µM (active) in [5] and 7.95 µM (active) in experiment [7]. Also, in experiment [6], the result was inactive.
For `CCN(CC)CCOC(=O)c1ccc(N)cc1`, the efficacy in experiment [2] is -27.3% (inactive). Besides, the result in experiment [4] was inactive.
With `CC(C)OC(=O)OCOP(=O)(CO[C@H](C)Cn1cnc2c(N)ncnc21)OCOC(=O)OC(C)C`, the parasite growth, % of DMSO control in experiment [8] came out at 292%. The same compound had a parasite growth remaining, % of DMSO control (lower = more inhibition) in [9] of 79.8%. Also, in experiment [10], the parasite growth, % of control (lower = inhibition) was 74.1%. For the same compound, in experiment [11], the growth, % of control turned out to be 345%. In addition, in experiment [2], the efficacy is -18.7% (inactive). Moreover, the call in experiment [3] and in experiment [4] was inactive.
As for `CCOc1ccc(NC(=O)CC(C)O)cc1` (configuration not stated), the efficacy in [2] is 16.1% (inactive). Moreover, the outcome in experiment [3] and in [4] was inactive.
`CCCCCCC(=O)CCCCCC/C=C/C[C@@H](O)[C@H](O)[C@@](N)(CO)C(=O)O`: the max response in experiment [1] was -3.38% (inactive) and -2.5% (inactive). Besides, the efficacy in experiment [2] was -11.6% (inactive). In addition, the result in experiment [3] and in experiment [4] was inactive.
For `CN1C(=O)CCS(=O)(=O)C1c1ccc(Cl)cc1` (configuration not stated), the result in experiment [14], in experiment [15], in [3] and in [4] was inactive. Moreover, the max response in experiment [1] was -2.23% (inactive) and 6.27% (inactive). The parasite growth, % of DMSO control in experiment [8] is 98.6%. This compound had a parasite growth remaining, % of DMSO control (lower = more inhibition) in experiment [9] of 91.5%. In experiment [10], the parasite growth, % of control (lower = inhibition) was determined as 126%. This compound returned a growth, % of control in experiment [11] of 109%. Further, the efficacy in experiment [2] was 19.9% (inactive).
For `CC1CCN(CCCC(=O)c2ccc(F)cc2)CC1`, the efficacy in [2] is -14.6% (inactive). Besides, the compound was classed as inactive in experiment [3] and in experiment [4].
Turning to `O=c1[nH]oc2c1CCNC2`, the result in experiment [14], in experiment [15], in [3] and in experiment [4] was inactive. The max response in experiment [1] is 1.24% (inactive) and 27.1% (inactive). For the same compound, the efficacy in experiment [2] was 22.4% (inactive).
Compound `Cn1c(=O)c2[nH]cnc2n(C)c1=O` came in with a parasite growth, % of DMSO control in [8] of 85.4%. Moreover, the parasite growth, % of control (lower = inhibition) in experiment [10] was 114%. The growth, % of control in experiment [11] stood at 96.9%. Further, the efficacy in experiment [2] was -18.7% (inactive). Besides, the result in experiment [3] and in [4] was inactive.
Turning to `CN1C(CSCC(F)(F)F)Nc2cc(Cl)c(S(N)(=O)=O)cc2S1(=O)=O` (configuration not stated), the compound was called inactive in experiment [5], in [6], in [7], in experiment [16], in experiment [17] and in experiment [3]. For the same compound, the compound was classed as inactive in experiment [18] and in experiment [4].
Turning to `NCC[C@H](O)C(=O)N[C@@H]1C[C@H](N)[C@@H](O[C@H]2O[C@H](CN)[C@@H](O)[C@H](O)[C@@H]2O)[C@H](O)[C@@H]1O[C@H]1O[C@H](CO)[C@@H](O)[C@H](N)[C@@H]1O`, the outcome in [5], in experiment [6], in experiment [7], in [16], in experiment [17] and in experiment [3] was inactive. In addition, the outcome in [18] and in [4] was inactive.
Consider `COc1c(N2C[C@@H]3CCCN[C@@H]3C2)c(F)cc2c(=O)c(C(=O)O)cn(C3CC3)c12`, for which the call in experiment [5], in experiment [6], in experiment [7], in [16], in experiment [17] and in [3] was inactive. For the same compound, the result in experiment [18] and in experiment [4] was inactive.
